Cruzain inh Det: cruzain (T. cruzi) inhibition with detergent. P25779. purified cruzain, Z-FR-AMC fluorescence, 0.01% Triton. Potency, µM, for inactives: max response, negative = inhibition, most hits filed as inhibitors. 200,000 compounds, 0.43% hits. AID 1478;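 further: plate controls were neutral wells for no effect and buffer without enzyme for full effect; nearly all actives have a fitted effect of over 40% in size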
Target sequence (P25779 123-467 limits assumed): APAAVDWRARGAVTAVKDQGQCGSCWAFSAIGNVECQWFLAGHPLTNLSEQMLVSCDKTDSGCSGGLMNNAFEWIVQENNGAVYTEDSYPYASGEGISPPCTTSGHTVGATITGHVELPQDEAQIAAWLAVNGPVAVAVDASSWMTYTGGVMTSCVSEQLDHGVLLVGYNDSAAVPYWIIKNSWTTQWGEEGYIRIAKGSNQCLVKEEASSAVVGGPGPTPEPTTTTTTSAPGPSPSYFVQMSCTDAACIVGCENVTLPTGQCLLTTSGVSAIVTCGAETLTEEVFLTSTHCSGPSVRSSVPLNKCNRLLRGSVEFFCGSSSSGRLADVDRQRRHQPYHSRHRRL
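Detergent-containing arm of a paired screen for aggregation-based inhibition: 0.01% Triton X-100 present. Cruzain at 1.5 nM cleaved 2 uM Z-FR-AMC at pH 5.5 with 5 mM DTT; AMC fluorescence gain over 60 s measured activity.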
Cruzain noTriton: cruzain (T. cruzi) inhibition without detergent. 200,000 compounds, 2.3% hits. purified cruzain, Z-FR-AMC fluorescence, no detergent. AID 1476. Potency, µM, inactives show max response, negative = inhibition, usual class: inhibitors;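 further: plate controls were enzyme without inhibitor for no effect and buffer without enzyme for full effect; nearly all actives have a fitted effect of over 40% in size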
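Detergent-free condition (0.00005% Triton X-100) in acetate buffer pH 5.5 with DTT. 1.5 nM enzyme and compound were pre-mixed 15 min, then 2 uM Z-FR-AMC substrate added; reaction progress from fluorescence change between first and third reads (60 s).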
Active calls of the source: *. Hits are enriched below; roughly 2.5% of the tested compounds scored in any of these assays. The call rests on the fitted dose curve; in most records, active means well fitted curve in the direction sought with a large enough effect; inconclusive means small, poorly fitted or top-dose-only effect, or another doubt; inactive means no such curve, though single readings can be large; an effect the other way counts as inactive or inconclusive. Potency means the concentration at half of the fitted maximal effect.

`COc1ccc(NC(=O)c2ccc3c(c2)N(Cc2cccc(Cl)c2)C(=O)c2ccccc2S3=O)cc1Cl` (centres undefined) gave Cruzain inh Det -5.5% and Cruzain noTriton inconclusive.
Cc1nn(-c2ccccc2)c(N2CCCCC2)c1/C=N/O was read as Cruzain inh Det 0.7% and Cruzain noTriton -9.1%.
Screening COc1ccc(/C=N\NC(=O)COc2ccc(C(C)(C)C)cc2)cc1Cn1nc(C)cc1C returned Cruzain inh Det 5.2% and Cruzain noTriton 25.1µM*.
`Cc1ccc(NC(=O)Cn2nc(N3CCN(c4ccccc4)CC3)ccc2=O)cc1F` gave Cruzain inh Det -7.0% and Cruzain noTriton inconclusive.
Screening COc1ccc2[nH]cc(CCN=C(NC(=O)c3cccc(Cl)c3)Nc3nc(C)cc(C)n3)c2c1 returned Cruzain inh Det -1.3% and Cruzain noTriton -28.7%.
Screening Cc1ccc(/C=C(\C#N)c2nn(-c3ccccc3)c(N)c2C#N)cc1 returned Cruzain inh Det -7.8% and Cruzain noTriton 1.0%.
For Cc1ccc(/C=C/C(=O)OCC(=O)Nc2ccccc2Sc2ccccc2)cc1 the results were Cruzain inh Det -5.8% and Cruzain noTriton 12.6µM*.
For COc1ccc(-c2cc(C(=O)Nc3cccc(C(C)=O)c3)no2)cc1 the results were Cruzain inh Det 0.4% and Cruzain noTriton 20µM*.
Cc1ccccc1-c1cncnc1NCc1cccs1 was read as Cruzain inh Det 1.1% and Cruzain noTriton -8.8%.
Screening Cc1ccc(-c2cc(C(=O)Nc3cc(C)ccc3C)[nH]n2)c(O)c1 returned Cruzain inh Det -1.5% and Cruzain noTriton 12.6µM*.
For CCCN(CCC)S(=O)(=O)c1ccc(C(=O)NNc2nc(-c3ccccc3)c3cc(Br)ccc3n2)cc1 the results were Cruzain inh Det -2.1% and Cruzain noTriton 10µM*.
`NC(=O)c1cn(-c2ccccc2)nc1-c1cc2ccccc2oc1=O` gave Cruzain inh Det -3.2% and Cruzain noTriton -0.8%.
Cc1ccc(-c2c3c(nc4sc(C(N)=O)c(N)c24)CCC3)cc1 was read as Cruzain inh Det -9.6% and Cruzain noTriton -3.0%.
For C=C(C)Cn1c(CCCNC(=O)CC)nc2ccccc21 the results were Cruzain inh Det -0.3% and Cruzain noTriton 5.8%.
`Cc1ccc(S(=O)(=O)Oc2ccc(/C=C(/NC(=O)c3ccccc3)C(=O)Nc3ccccc3)cc2)cc1` gave Cruzain inh Det 1.5% and Cruzain noTriton 12.6µM*.
Screening COc1cccc(-c2nc3ccccc3c(=O)o2)c1 returned Cruzain inh Det 1.3% and Cruzain noTriton -9.5%.
`CCc1cccc(C)c1NC(=O)C(NS(=O)(=O)c1ccc2c(c1)CCC(=O)N2)c1ccccc1` (centres undefined) gave Cruzain inh Det -1.8% and Cruzain noTriton 24.0%.
For O=C1CS(=O)(=O)C2(C(=O)N(Cc3ccccc3)c3ccccc32)N1c1ccccc1 (centres undefined) the results were Cruzain inh Det 0.9% and Cruzain noTriton inconclusive.
Screening Cn1c(C(=O)NCCN2CCN(c3ccccc3F)CC2)cc2c(=O)n(C)c3ccccc3c21 returned Cruzain inh Det -3.9% and Cruzain noTriton -9.8%.
`Cc1c(Cl)cccc1NC(=O)Nc1c[nH]c(=O)[nH]c1=O` gave Cruzain inh Det 1.6% and Cruzain noTriton 20µM*.
Screening CCN(CC)c1ccc(NC(=O)c2cc(CN3CCCC3)on2)c(C)c1 returned Cruzain inh Det -0.7% and Cruzain noTriton -0.4%.
CC(=O)n1c(COS(C)(=O)=O)nc2ccccc21 was read as Cruzain inh Det 4.9% and Cruzain noTriton -14.3%.
O=C(c1ccc(F)cc1)c1ccc(N2CCCC2)cc1 was read as Cruzain inh Det -6.5% and Cruzain noTriton 2.3%.
Screening Cc1cccc(N2CCN(C(=O)c3oc(=O)c4ccccc4c3-c3ccccc3)CC2C)c1 (centres undefined) returned Cruzain inh Det -6.1% and Cruzain noTriton -5.7%.
CN(C)c1ccc(C(CNC(=O)c2ccc(C#N)cc2)c2c[nH]c3ccccc23)cc1 (centres undefined) was read as Cruzain inh Det -10.7% and Cruzain noTriton inconclusive.
`CCc1ccc(NC(=O)CCn2c(=O)oc3ccccc32)cc1` gave Cruzain inh Det -0.6% and Cruzain noTriton 1.26µM*.
`CCOC(=O)CSc1nc(-c2ccc(F)cc2)cc(C(F)(F)F)c1C#N` gave Cruzain inh Det -1.3% and Cruzain noTriton 5.2%.
CCOc1ccccc1NC(=O)C(OC(=O)c1ccccc1NS(=O)(=O)c1cccs1)c1ccccc1 (centres undefined) was read as Cruzain inh Det -1.6% and Cruzain noTriton inconclusive.
For CSCCC(NC(=O)c1ccc([N+](=O)[O-])cc1Cl)C(=O)OCC(=O)N(C)C (centres undefined) the results were Cruzain inh Det -23.6% and Cruzain noTriton -22.9%.
`CC(=O)N(CC(O)CN(C(C)=O)c1c(I)c(C(=O)NC[C@@H](O)CO)c(I)c(C(=O)NC[C@@H](O)CO)c1I)c1c(I)c(C(=O)NC[C@@H](O)CO)c(I)c(C(=O)NC[C@@H](O)CO)c1I` gave Cruzain inh Det 1.9% and Cruzain noTriton -5.6%.
`CC(=O)c1cccc(NC(=O)c2sc(-n3nc(C)c(CCC(C)C)c3C)nc2C)c1` gave Cruzain inh Det -1.5% and Cruzain noTriton 2.3%.
`O=C(NC(=S)Nc1ccccc1N1CCOCC1)c1ccc(-c2cccc(Cl)c2)o1` gave Cruzain inh Det -0.8% and Cruzain noTriton inconclusive.
`CC(=O)Nc1cc(CN2CCCCC2)c(O)c2ncccc12` gave Cruzain inh Det -0.3% and Cruzain noTriton 1.4%.
CCOc1ccc(C2=NC(c3ccncc3)=Nc3ccc(C)cc3N2)cc1OCC was read as Cruzain inh Det -3.7% and Cruzain noTriton inconclusive.
`O=C(Nc1nc2c(Cl)cccc2s1)c1ccc(Br)o1` gave Cruzain inh Det 6.8% and Cruzain noTriton 15.3%.
Screening Cc1ccccc1OCCn1nc(C(=O)O)c2ccccc2c1=O returned Cruzain inh Det -4.8% and Cruzain noTriton 16.0%.
`COc1ccccc1NC(=O)c1oc2ccccc2c1NC(=O)c1cccc(OC)c1OC` gave Cruzain inh Det -1.9% and Cruzain noTriton -0.7%.
`CCOc1ccc(Nc2cc(C)nc3nc(Cc4ccc(Cl)cc4)nn23)cc1` gave Cruzain inh Det -5.7% and Cruzain noTriton -3.0%.
For O=C1C2=C(Nc3ccccc3SC2c2ccc(C(F)(F)F)cc2)c2ccccc21 (centres undefined) the results were Cruzain inh Det -2.8% and Cruzain noTriton 20µM*.
CC(=O)Nc1nnc(SCc2ccccc2F)s1 was read as Cruzain inh Det 1.7% and Cruzain noTriton 5.7%.
O=C(Nc1nc(-c2ccccc2)cs1)C1CCCCN1S(=O)(=O)c1ccc(Cl)cc1 (centres undefined) was read as Cruzain inh Det -2.9% and Cruzain noTriton inconclusive.
For CCn1c(SCc2nc3ccccc3s2)nnc1-c1ccccc1 the results were Cruzain inh Det 7.3% and Cruzain noTriton -11.1%.
O=C(Nc1ccc2nc(-c3ccco3)c(-c3ccco3)nc2c1)N1CCN(c2ccccn2)CC1 was read as Cruzain inh Det 14.1µM* and Cruzain noTriton 2.51µM*.
CCCOc1ccc(NC(=O)CC2C(=O)N(c3ccc(C)cc3)C(=O)N2C2CCCC2)cc1 (centres undefined) was read as Cruzain inh Det -6.3% and Cruzain noTriton 5.3%.
`N#C/C(=C\c1ccc(-c2ccc(F)cc2)o1)C(=O)Nc1nc(-c2cccs2)cs1` gave Cruzain inh Det 4.8% and Cruzain noTriton 6.31µM*.
`Cc1ccccc1Nc1nnc(SCC(=O)NC(=O)Nc2ccc3c(c2)OCCO3)s1` gave Cruzain inh Det -3.9% and Cruzain noTriton inconclusive.

High-throughput results: PubChem, National Center for Advancing Translational Sciences (NCATS)
